Data from PubChem BioAssay AID2284386 (EPA ToxCast).
Activity calls are given as the source filed them. Rule for the calls: active = hit-call score of the fitted dose curve at least 0.9, where 1 is the maximum; inactive = score below 0.9.

target: Peroxisome proliferator-activated receptor gamma (Homo sapiens) (UniProt P37231); assay: ERF_FR_NR_COA_hPPARG: Eurofins (ERF) Nuclear Receptor (NR) Functional Coactivator Assay for human Peroxisome Proliferator-activated Receptor gamma (PPARg) Agonism, conducted at France lab site
Sequence (P37231 whole entry, looked up): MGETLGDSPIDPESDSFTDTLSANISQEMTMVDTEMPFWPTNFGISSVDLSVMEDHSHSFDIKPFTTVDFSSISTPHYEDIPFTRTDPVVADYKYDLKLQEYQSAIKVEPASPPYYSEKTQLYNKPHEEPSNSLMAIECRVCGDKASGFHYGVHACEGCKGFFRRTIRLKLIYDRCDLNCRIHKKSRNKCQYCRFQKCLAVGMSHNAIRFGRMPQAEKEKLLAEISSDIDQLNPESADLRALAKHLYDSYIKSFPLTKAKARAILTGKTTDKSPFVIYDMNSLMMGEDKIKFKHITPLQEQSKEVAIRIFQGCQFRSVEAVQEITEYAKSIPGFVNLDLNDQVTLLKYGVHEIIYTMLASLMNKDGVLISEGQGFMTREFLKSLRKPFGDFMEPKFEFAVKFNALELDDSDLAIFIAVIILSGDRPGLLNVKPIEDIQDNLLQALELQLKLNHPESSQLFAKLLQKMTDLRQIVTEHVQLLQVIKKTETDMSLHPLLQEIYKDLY
Procedure: ERF_FR_NR_COA_hPPARG is a biochemical, single-readout assay that uses extracted gene-proteins in a cell-free assay. Measurements were taken 2 hours after chemical dosing in a 384-well plate. See PPARgamma Human NHR Functional Agonist Coactivator Assay, Cerep.ERF_FR_NR_COA_hPPARG is an assay component calculated from the ERF_FR_NR_COA_hPPARG assay. It is designed to measure FRET using a type of binding reporter as detected by fluorescence intensity of Rosiglitazone with fluorimetry technology.Data from the assay component ERF_FR_NR_COA_hPPARG was analyzed at the assay endpoint, ERF_FR_NR_COA_hPPARG, in the positive analysis fitting direction relative to DMSO as the negative control and baseline of activity. Using a type of binding reporter, gain-of-signal activity can be used to understand changes in binding as they relate to gene PPARG. To generalize the intended target to other relatable targets, this assay endpoint is annotated to the nuclear receptor intended target family, where the subfamily is non-steroidal.
Test compound and/or vehicle is incubated with the 2 nM receptors and coactivator peptide for 180 minutes at room temperature. Determination of the amount of complex formed is read spectrofluorimetrically (excitation: 337 nm, emission: 520/490 nm). Test compound-induced increase fluorescence by 50 percent or more (>/=50%) relative to 1 uM GW1929 response indicates possible PPARgamma receptor agonist activity. Test compound-induced inhibition of 5 nM GW1929-induced fluorescence response by 50 percent or more (>/=50%) indicates receptor antagonist activity.

outcome, inactive:
NC(=O)c1nc(-c2cccc(-c3cc(F)ccc3OCC(F)(F)C(F)(F)F)c2)n[nH]1, O=C(CC(=O)C(F)(F)C(F)(F)C(F)(F)F)c1cccs1, O=C(O)CCC(F)(F)C(F)(F)C(F)(F)F
